Experimental data published in the supplement of paper PMC10105736.
Unmarked numbers belong to inactive results.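 The calls were made as follows: active = MAPPIT score above the 99th percentile of random reference set scores in the same batch; inactive = at or below it.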

B1: nAChRbeta1 (protein)
chain: MESSCKSWLLCSILVLVAFSLVSASEDEERLVRDLFRGYNKLIRPVQNMTQKVGVRFGLAFVQLINVNEKNQVMKSNVWLRLVWYDYQLQWDEADYGGIGVLRLPPDKVWKPDIVLFNNADGNYEVRYKSNVLIYPTGEVLWVPPAIYQSSCTIDVTYFPFDQQTCIMKFGSWTFNGDQVSLALYNNKNFVDLSDYWKSGTWDIIEVPAYLNVYEGDSNHPTETDITFYIIIRRKTLFYTVNLILPTVLISFLCVLVFYLPAEAGEKVTLGISILLSLVVFLLLVSKILPPTSLVLPLIAKYLLFTFIMNTVSILVTVIIINWNFRGPRTHRMPMYIRSIFLHYLPAFLFMKRPRKTRLRWMMEMPGMSMPAHPHPSYGSPAELPKHISAIGGKQSKMEVMELSDLHHPNCKINRKVNSGGELGLGDGCRRESESSDSILLSPEASKATEAVEFIAEHLRNEDLYIQTREDWKYVAMVIDRLQLYIFFIVTTAGTVGILMDAPHIFEYVDQDRIIEIYRGK
B2: CG5902 (protein)
chain: MSNSHYNNYQQQQPHSSNGDPEYQHQQMVHQPQRFSNGHGMKTVAVPDMCLFCFEVLDCELNNVDGPSVPVFSNDAYPLFVTWKIGRDKRLRGCIGTFSAMELHHGLREYALTSAFKDSRFAPISRDELPRLTVSVSILQNFEEAQGHLDWQLGVHGIRIEFLTERGCKRTATYLPQVATEQGWDQLQTIDSLLRKGGYRAAITPETRKSIKLTRYRSQEIQMHYKEYREYQERRAQFGKVQC

Tests used:
Experiment in all cases: MAPPIT interaction score (arbitrary units); higher = stronger binary interaction signal, active = hit call of the paper
CG14767 = settings: pair source set: RRS
Description: (§1)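 MAPPIT in HEK293T cells: Drosophila bait and prey ORFs (from the FlyBi ORF collection) were co-transfected in quadruplicate, with two wells stimulated by erythropoietin. Interaction-dependent JAK-STAT activation was read out with a STAT-responsive firefly luciferase reporter. Positive calls use the 99th percentile of random reference set (RRS) scores within each batch […]. Batches Dvs01 and Dvs02 used the N-N configuration and Dvs04 the N-C configuration. Pairs come from FlyBi screens, CuraGen, DPiM, Finley Y2H, Lit-BM-16, Lit-BS-16 and RRS.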

CG30472 = settings: MAPPIT configuration: N-N; pair source set: RRS
Description: as §1

trbd = settings: MAPPIT configuration: N-N; pair source set: screen_1
Description: as §1
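Also: HEK293T cells with Epo stimulation, STAT-responsive firefly luciferase reporter, fold induction versus unstimulated cells divided by the larger fold induction of two negative controls lacking either bait or prey.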

Row | Binder | MAPPIT interaction score (CG14767; MAPPIT configuration: N-C) | MAPPIT interaction score (CG14767; MAPPIT configuration: N-N) | MAPPIT interaction score (CG30472) | MAPPIT interaction score (trbd)
1 | B1 | 0.324 | 0.0737 | -0.0464 | 
2 | B2 |  |  |  | 2.52 (active)
